# Data from PubChem BioAssay (NCI).
# This is part of a sample that, as a whole, favours compounds with a hit. Of some 79,000 tested, about 15% had one in any assay. Unmarked numbers belong to inactive results. Calls of active or inactive are those of the source. No stated cut-off is given here; in the data, active means growth inhibition above about 70%; inactive means the rest.
# Columns and labels:
# [1] = NCI Yeast Anticancer Drug Screen. Data for the rad50 strain (AID 155);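 further: 0% = growth of vehicle-only cultures of the same strain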; conditions: S. cerevisiae rad50 strain growth inhibition; at 50.0 µM; active compounds read high
# Outline: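 DNA repair mutant yeast, compound exposure, growth read-out; inhibition is taken relative to vehicle.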
# [2] = NCI Yeast Anticancer Drug Screen. Data for the mec2-1 strain (AID 157); conditions: S. cerevisiae mec2-1 strain, at 50.0 µM, active compounds read high
# Outline: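 mec2-1 yeast strain, carrying an alteration in DNA damage repair or cell cycle control, was exposed to compounds; growth inhibition was measured relative to vehicle-treated controls.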
# [3] = NCI Yeast Anticancer Drug Screen. Data for the sgs1 mgt1 strain (AID 161);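 further: 0% = growth of cultures given vehicle only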; conditions: S. cerevisiae sgs1 mgt1 strain, at 50.0 µM, active compounds read high
# Outline: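 Yeast cells carrying a defined DNA-repair defect were exposed to test compounds. Growth inhibition was measured relative to vehicle-treated controls.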
# [4] = NCI Yeast Anticancer Drug Screen. Data for the cln2 rad14 strain (AID 165);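 further: 0% = growth equal to vehicle treated cultures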; conditions: S. cerevisiae cln2 rad14 strain, at 50.0 µM, active compounds read high
# Outline: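 Yeast carrying cln2 and rad14 alterations (cell cycle control and DNA damage repair) were exposed to compounds. Growth inhibition was measured against vehicle-treated controls.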
# [5] = NCI Yeast Anticancer Drug Screen. Data for the bub3 strain (AID 167); conditions: S. cerevisiae bub3 mutant strain, at 50.0 µM, active compounds read high
# Outline: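 In this screen, a yeast mutant lacking normal mitotic checkpoint function is challenged with compound. Relative growth versus vehicle gives the inhibition value.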
# [6] = NCI Yeast Anticancer Drug Screen. Data for the mlh1 rad18 strain (AID 175); conditions: S. cerevisiae mlh1 rad18 strain growth inhibition; at 50.0 µM; active compounds read high
# Outline: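 Growth inhibition of the yeast strain was measured after compound exposure and expressed relative to vehicle-treated controls. The strain carries defined defects in DNA damage repair.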
SMILES,growth inhibition [1],growth inhibition [2] [%],growth inhibition [3],growth inhibition [4] [%],growth inhibition [5] [%],growth inhibition [6]
COc1ccc(N2C=Nn3c(nc4sc(C)c(C)c4c3=O)C2)cc1,7%,12.9,20.9%,-12.3,12.9,-1%
CCc1ccc(N=Nc2c(F)c(F)c(N)c(F)c2F)cc1,6.1%,-11.3,2.4%,2.85,0.55,14.3%
CCOC(=O)c1sc(SC)nc1NC(=O)c1ccc(OC)cc1,24.6%,21.7,-31.6%,17.2,2.1,19.1%
CC1(c2cccc[n+]2Cc2ccc(Cl)c(Cl)c2)OCCO1,6.7%,1.65,0.2%,-18.3,-2.2,14.2%
COC1(OC)CC2OC1C1N=NN(C(=O)OC(C)(C)C)C21 (stereo unspecified),28.1%,13.3,6.8%,21.6,16.8,31.4%
COC(=O)c1cc(C(=O)OC)c(C/C(=N/Nc2ccc([N+](=O)[O-])cc2[N+](=O)[O-])C(=O)Nc2cccc(C(F)(F)F)c2)nc1C/C(=N/Nc1ccc([N+](=O)[O-])cc1[N+](=O)[O-])C(=O)Nc1cccc(C(F)(F)F)c1,57%,-5.95,1.15%,25.4,37.9,59.8%
CC(=O)C1C(=O)C(=O)N(c2ccc(Br)cc2)C1=O (stereo unspecified),-33.5%,-12.6,-14.3%,-9.8,-24.4,-38%
COC1=C(OC)C(=O)C2=C(OCO2)C1=O,-1.05%,16.2,4.2%,-1.35,16.5,-1.1%
CC(=O)c1ccc(N=C2c3ccccc3CN2c2ccc(C(C)=O)cc2)cc1,11.8%,-13.6,-6.75%,-10.6,-5.25,4.5%
Cc1ccc2c(c1)[nH]c(=S)n2/C=C(\c1ccccc1)S(=O)Cc1ccccc1 (stereo unspecified),-23.7%,-25.6,-19.9%,0.3,-28.1,-26.2%
C#CCSC(=N)N,5.4%,-6.9,8.9%,5.2,8.8,5.75%
CCCCCCCCCCCC(=O)OCCSC#N,-7.45%,0.1,-2%,-21.4,-0.2,0.05%
Cc1ccc(OC/C=C/c2ccc(C#N)cc2)cc1,2.55%,0.05,-4.15%,-17.6,1.8,-3%
CC(=O)Nc1ccc(Nc2nc(=O)[nH]c(=O)[nH]2)cc1,-3.2%,-12.6,13.1%,-0.55,-1.6,-32.6%
CC(C)SC(CC(O)C(O)COC(=O)c1ccccc1)SC(C)C (stereo unspecified),-8.05%,-0.15,6.15%,-8.35,-4.7,17.8%
CCCCCCCCCCCCCCCC/C(C)=C\C(=O)OC,3.8%,20.3,22.9%,-0.9,28.9,16.1%
Cn1c(N)c(NC(=S)NCC2CCCCC2)c(=O)n(C)c1=O,-2.8%,-5,-1.2%,-9.6,-3.6,1.5%
O=S(=O)(OCCCCCCCCCCOS(=O)(=O)c1ccc(Cl)cc1)c1ccc(Cl)cc1,-7.6%,-3.6,-3.6%,8.6,-5.3,-4.55%
CN=C(NC(=S)N(C)C)N(C)C,-4.3%,-6.85,-9.4%,-7.85,-14.1,2.75%
CCN(CC(=O)O)C(=O)c1cccnc1,-17.9%,4.05,-33.4%,-28.7,-6.6,-6.4%
O=C1NC(N2CCCCC2)=N/C1=C\c1ccccc1O,5%,-25.3,-2.85%,15.1,5.5,89.7% (active)
Cn1c(=O)c2[nH]c([N+](=O)[O-])nc2n(C)c1=O,23.4%,-10,-0.3%,13.6,-20.1,25.8%
CC1=C(C(=O)CC(=O)C(=O)NC2C3CC4CC(C3)CC2C4)Sc2ccccc2N1 (stereo unspecified),-33.5%,-0.15,-2.6%,8.8,-0.6,-21%

SMILES,growth inhibition [1],growth inhibition [2] [%],growth inhibition [3],growth inhibition [4] [%],growth inhibition [5] [%],growth inhibition [6]
CC(=O)C1(C)OC(c2ccccc2)=NC1=S (stereo unspecified),7.4%,14.3,7.55%,14.9,-5.1,9.35%
CCCCC1(N=[N+]=[N-])C(=O)c2cccc3c2N(CCC3)C1=O (stereo unspecified),48.8%,30.9,29.9%,3.1,15.6,61.5%
O=[N+]([O-])c1cccc(N=Nc2ccccc2)c1,-4.25%,-10.3,-22.3%,18.7,-21.6,-0.95%
COc1ccc(CCNC(=S)/N=C\C2=C(O)c3ccccc3C2=O)cc1OC,-26.1%,-51.9,-17.5%,4.65,-5.05,-19.3%
CC(=O)NNc1nc(C)c(C(/C=C/c2ccc(NC(C)=O)cc2)=N/NS(=O)(=O)c2ccc(C)cc2)s1,-6.75%,-23.8,3.15%,-6.2,6.35,-21.4%
NC1(C(=O)O)CCCc2ccccc21 (stereo unspecified),13.3%,8.15,-1.1%,-1.7,-12.6,8.95%
Nc1ccc(F)c(F)c1,4.3%,-6.65,14.2%,-20,2.65,13.8%
C[n+]1c(I)ccc2ccccc21,35%,36.5,53.4%,15,15.9,36.3%
O=C(Nc1ccccc1)c1ccccc1C(O)(c1ccccc1)c1ccc(Cl)cc1 (stereo unspecified),84.7% (active),14,77% (active),11.1,52,56.3%
CC(C)(C)[N+](=O)[O-],-17.2%,-27.1,-10.7%,4.95,1.4,17.1%
OC(CNC1CC2CCC1C2)COc1cccc2ccccc12 (stereo unspecified),68.4%,42.9,76.5% (active),52.4,51,82.4% (active)
CCCCCCCCCC(CC(OC)OCC)OC (stereo unspecified),10.7%,4.25,5.9%,-13.8,-2.7,-24.6%
CC1(O)OC(=O)c2ccc3ccccc3c21 (stereo unspecified),-11.4%,-19.9,-9.35%,14.9,-20.8,11%
O=C(Nc1ccc(Br)cc1)Nc1ccc(Br)cc1,-23.3%,8.15,15.3%,-36.4,31.9,6.25%
O=C(NC(=O)c1c(F)cccc1F)Nc1nc2c(Cl)cccc2s1,21.4%,14.7,10.1%,-4.9,-6.55,17.6%
CSC1(C)C(=O)Nc2cccc([N+](=O)[O-])c21 (stereo unspecified),-9.85%,-20.1,1%,-7.5,11.8,2.45%
Cc1cccnc1C,16.9%,-7.25,-16.2%,24.4,14.4,7.85%
O=C1CSC(=S)N1.[Cu+2],-7.9%,-9.5,7.7%,-7.65,-4.5,4.3%
NC(=S)c1ccccn1,18.6%,11.4,32.8%,-22.5,2.4,26.9%
C1CSCC2(COC2)CSCCSCC2(COC2)CS1,-23.1%,-13.4,-18.9%,-3.05,-7.35,-18.6%
N#C/C=C\c1ccc(Cl)cc1,2.6%,-4.5,-30.4%,-10.8,-11.8,-3.05%
COc1cccc(C(=O)NNC(=O)c2ccc3ccccc3c2)c1,13.2%,4.55,-2.45%,6.55,3.9,7.95%
O=C(/N=C1\N=Nc2nc(C(C(=O)c3cccc([N+](=O)[O-])c3Cl)c3nc4n(c3O)/C(=N/C(=O)Nc3ccc(Cl)cc3)N=N4)c(O)n21)Nc1ccc(Cl)cc1 (stereo unspecified),9.35%,-8.2,5.25%,-6.65,0.7,7.1%
